We go through 37 compounds from PubChem BioAssay (NCI).

Structures are written as SMILES. This is part of a sample that, as a whole, favours compounds with a hit. Of some 83,000 tested, about 20% had one in any assay.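 48-hour exposure, single concentration, 96-well plates; percent growth endpoint where 0 means no net growth. Active: below 10.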 A number with no mark means an inactive call. Calls of active or inactive are those of the source.

For the test, the system named is MDA-MB-468 breast. The test is described as follows: NCI-60 one-dose screen, 48 h (100 = growth as untreated, 0 = no growth, -100 = all killed). To be noted: 10 µM unless noted.
Take `COc1ccc(C(=O)c2cc(C)c(OC)c(C)c2)c(OC)c1O`: the growth is 20.4%. Take `CNC(=O)c1cc(-c2ccc(NC(=O)Nc3ccc(N4CCN(C)CC4)c(C(F)(F)F)c3)cc2)nc2cccnc12`: the growth was -73.8% (active). On to `N/C(=C\C(=O)n1nc(-c2ccccc2)cc1N)c1ccccc1`, for which the growth is 19.2%. With `Cc1ccc2c(C)c3c(ccc4ccccc43)c[n+]2c1`, the growth was -42.1% (active). Turning to `CCn1c(SCC(=O)N/N=C(\C)c2ccc(Cl)cc2)nc2c1c(=O)n(C)c(=O)n2C`, the growth was 96.6%.

`Nc1ccc(Nc2nccc(-c3ccc4ccccc4c3)n2)cc1`: the growth was -10.6% (active). As to `Cc1cn(-c2cc(NC(=O)c3cncc(C#Cc4cnc5ccc(OCCCS(C)(=O)=O)nn45)c3)cc(C(F)(F)F)c2)cn1`, the growth was -22.5% (active).

For the compound `S=C(Nc1ccccc1)N1CCCCC1`, the growth is 90.3%. For the compound `CN[C@@H](C)C(=O)N[C@H]1CCS[C@H]2CC(C)(C)[C@@H](C(=O)N[C@H]3c4ccccc4C[C@H]3OCC#CC#CCO[C@@H]3Cc4ccccc4[C@@H]3NC(=O)[C@H]3N4C(=O)[C@@H](NC(=O)[C@H](C)NC)CCS[C@H]4CC3(C)C)N2C1=O`, the growth was 19.3%. As for `C=CCn1c(SCC(=O)Nc2ccc(C(=O)/C=C/c3ccc(Cl)cc3)cc2)nnc1-c1ccc(Br)cc1`, the figure is 79.1%; as for `O=c1[nH]nc(-c2ccccc2)c2c(-c3ccccc3)onc12`, 1.46% (active). As for `CCC(C)[C@H]1O[C@]2(CC[C@@H]1C)C[C@@H]1C[C@@H](C/C=C(\C)[C@@H](OC3C[C@H](OC)C(O[C@H]4C[C@H](OC)[C@@H](O)[C@H](C)O4)[C@H](C)O3)[C@@H](C)/C=C/C=C3\CO[C@@H]4[C@H](O)C(C)=C[C@@H](C(=O)O1)[C@]34O)O2` (some centres not stated), the figure is 10.5%; as for `O=C1C[C@@H]2/C(=C(O)\C=C\c3ccccc3)C(=O)C=C[C@@H]2O1`, -76.9% (active). As for `Cc1nc2sc(C(=O)Nc3cccc(Cl)c3C)c(N)c2cc1C(=O)/C=C/c1ccccc1`, the figure is 4.69% (active); as for `Cc1cc(=O)oc2c1ccc1oc(C#N)c(C)c12`, 114%; as for `CS(=O)(=O)c1cccc(Nc2ncc3cc(-c4ccccc4Cl)ccc3n2)c1`, 13.1%. As for `c1cc[n+](Cc2ccnc3ccccc23)cc1`, the growth is 126%.

For `Cc1ccc(-n2c(/C=C3\C(=O)Nc4ccccc43)ccc2CO)cc1`, the growth is 45.1%.

Regarding `c1nc(SC2=NCCN2)c2[nH]cnc2n1`, the growth is 14.7%. `Cc1ccc(C)c2c1CCC2C(C)C` (configuration not stated): the growth was 106%.

Turning to `c1ccc2c(-c3nc4ccccc4[nH]3)cccc2c1`, the growth is -15.3% (active). With `COc1ccccc1S(=O)(=O)Nc1ccc2c3c(cc(-c4ccoc4)nc13)C(=O)N2C`, the growth is 39.7%. As for `O=C1NC(=O)C2(CCCC2C(=O)O)N1` (configuration not stated), the figure is 107%.

With `CCOC(=O)CCCCCCCCC(=O)OCC`, the growth was 104%.

For `CC1CCC2(OC1)OC1CC3C4CC=C5CC(O)CCC5(C)C4CCC3(C)C1C2C` (configuration not stated), the growth was 89.4%. As for `NS(=O)(=O)c1ccc(CCN2C(=O)/C(=C\c3ccc(Cl)cc3)C=C2c2ccc3ccccc3c2)cc1`, the growth was 91%. On to `C=C(C)[C@@H]1CC[C@]2(/C=N/Nc3ccncc3)CC[C@]3(C)[C@H](CC[C@@H]4[C@@]5(C)CCCNC(C)(C)[C@@H]5CC[C@]43C)[C@@H]12`, for which the growth is 83.7%. With `COCCn1cc(-c2nc(-c3cc4cccnc4n3C)cs2)c2cc(OC)ccc21` the figure was -28% (active); with `COc1ccc(C2Nc3nc(SC)nc(N)c3N=C3c4ccccc4CCC32)cc1` (configuration not stated), 102%; with `Cn1cc(-c2nonc2-c2c[nH]c3ccc(F)cc23)c2cccnc21`, -7.39% (active). Take `C#CC(C)(O)[C@@H]1C[C@H](CC(=O)O)C1(C)C` (some centres not stated): the growth is 114%.

Turning to `COC(=O)c1c2c(c(C)[n+]([O-])c1C)C(=O)C(NCc1ccc(Cl)cc1)=CC2=O`, the growth is 39.8%. For `CCCn1cnc2c(c1=N)C(c1ccc(F)cc1)c1sc3c(CC)cccc3c1O2` (configuration not stated), the growth was -47.9% (active).

As to `COc1cc2nc3c(=O)n(CCN(C)C)cnn3c(=O)c2cc1OC`, the growth was 104%. For the compound `Cc1ccc2c(n1)C(=O)C(Cl)=C(Nc1ccccc1C(C)C)C2=O`, the growth is 34.9%. As to `O=c1oc2ccc([N+](=O)[O-])cc2cc1Br`, the growth is 101%.

Take `CCOC(=O)C1OC2(CCCC2)OC1C(=O)OCC` (configuration not stated): the growth was 100%.
